# LASV entry inh – blocks Lassa virus binding to or entry into cells; Lassa virus pseudotype entry inhibition, cell reporter; Potency, µM (series often up to 37.9 µM), for the others: top-dose activity change, negative = inhibition, actives largely listed as inhibitors; 300,000 compounds, 1.2% hits; calls by dose curve; tested in HEK293 cells; further: potency means the concentration at half of the fitted maximal effect; nearly all actives have a fitted effect of over 50% in size
# Giardia FBPA inh – Giardia lamblia aldolase inhibition | A8B2U2 | purified Giardia FBPA | Potency, µM (top dose mostly 59.6 µM), without a hit: at the highest dose activity, negative = inhibition, actives largely listed as inhibitors | 290,000 compounds, 0.71% hits | AID 2451; further: potency means the concentration at half of the fitted maximal effect; nearly all actives have a fitted effect of over 55% in size
# Target sequence (A8B2U2 whole entry, looked up): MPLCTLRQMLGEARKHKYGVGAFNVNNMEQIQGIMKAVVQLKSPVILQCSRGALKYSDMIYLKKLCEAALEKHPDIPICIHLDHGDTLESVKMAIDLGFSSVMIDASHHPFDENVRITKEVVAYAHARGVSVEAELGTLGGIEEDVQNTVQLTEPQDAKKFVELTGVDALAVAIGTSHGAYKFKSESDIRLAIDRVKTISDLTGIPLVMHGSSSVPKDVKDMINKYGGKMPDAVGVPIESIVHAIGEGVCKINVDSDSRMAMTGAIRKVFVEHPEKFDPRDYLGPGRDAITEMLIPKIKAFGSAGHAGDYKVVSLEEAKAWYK
#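 40 nM FBPA preincubated 10 min at RT with compound (up to 57.5 uM final), then substrate plus GAPDH/TPI/NAD/arsenate coupling and diaphorase/resazurin added. Fluorescence read after 20 min at RT, 525/598 nm.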
# HCMV antiviral – human cytomegalovirus inhibition; HFF cells, HCMV-luciferase reporter, 72 h; hits give low values; activity change, negative = inhibition, % at 57.5 µM; 410,000 compounds, 4.5% hits; in the data active means activity change below about -60%; inconclusive means no clear call, values can overlap the other calls; inactive means above about -39%
#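 HFF cells seeded 16 h at 37C, treated with compounds, infected with luciferase-reporter HCMV at MOI 1 PFU/cell; luciferase read at 72 h post infection, normalized to buffer-only and Salinomycin controls.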
# MARV entry inh – Marburg virus entry inhibition; Marburg virus pseudotyped entry inhibition, cell reporter; Potency, µM (highest dose often 37.8 µM), for inactives: at the highest dose activity change, negative = inhibition, most hits filed as inhibitors; 300,000 compounds, 1.8% hits; AID 540276; calls by dose curve; tested in HEK293 cells; further: potency means the concentration at half of the fitted maximal effect
# FMDV antiviral – blocks foot and mouth disease virus. Potency, µM (titrated, usually from 57.9 µM), for the others: at the top dose activity change, negative = inhibition, most hits filed as inhibitors. FMDV antiviral cell-based qHTS. 410,000 compounds, 1.2% hits; calls by dose curve; tested in HEK293T cells; further: read-out not given here; potency means the concentration at half of the fitted maximal effect; nearly all actives have a fitted effect of over 45% in size
# HCV inh – HCV inhibition; Huh7.5.1 HCVcc-Cre infection, luciferase reporter, 44 h; Potency, µM (titrated, usually from 41.8 µM), without a hit: top-dose activity change, negative = inhibition, most hits filed as inhibitors; 340,000 compounds, 3.4% hits; AID 651820; further: potency means the concentration at half of the fitted maximal effect
#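 Reporter virus HCVcc-Cre (~0.5 moi) infects cells exposed to compound; seeding density 1,000 cells/well with 4 h settling beforehand. Luminescence, 15 sec read, taken 44 h post-infection following a 15 min RT substrate incubation.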
# Starred values were filed as active, the others as inactive; u = inconclusive; x = not tested or not shown; [ ] = remark or other dose. Sampled rows, rich in hits. Any-hit rate of the full collection: about 8.3%. Unless noted, the call rests on the fitted dose curve; in most records, active means well fitted curve in the direction sought with a large enough effect; inconclusive means small, poorly fitted or top-dose-only effect, or another doubt; inactive means no such curve, though single readings can be large; an effect the other way counts as inactive or inconclusive. On the % scale 0 is the no-effect control and ±100 the full control effect.
SMILES,LASV entry inh,Giardia FBPA inh,HCMV antiviral,MARV entry inh,FMDV antiviral,HCV inh
CC(C)c1noc(-c2ccccc2OCC(=O)Nc2ccc([N+](=O)[O-])cc2)n1,15%[46.1 µM],x,9,5%[46.1 µM],-3%,x
CC(C)c1nnc(NC(=O)CC(=O)Nc2ccccc2C(=O)O)s1,6.3µM*,-7%,-28,u,-34%,15%
O=C1c2cnc3nc(SCc4cccc(Cl)c4)nn3c2CC2c3ccccc3CCN12 (stereo unspecified),-20%,5%,-25,-16%,-5%,11µM*
Nc1c(-c2cccc(Cl)c2)cnn1-c1cccc(C(F)(F)F)c1,7%,-6%,-18,19%,-25%,u
COc1cccc(CNCCSc2nnnn2C)c1OCc1ccc(Cl)cc1Cl,u,x,-61*,u,-28%,x
CCCc1ccc(-c2ccc(C(=O)Oc3ccc(OCC)cc3)cc2)nc1,-16%[46.1 µM],x,38,x,-15%,x
Cc1c(C(=O)NCc2ccc(F)cc2)sc2nc(-c3ccccc3)cn12,-20%[46.1 µM],x,28,x,10%,x
COc1cc2ccnc(Cc3cccc(OC)c3OC)c2cc1OC,x,-20%,-72*,20%[46.1 µM],u,u
O=C(Nc1ccccc1O)c1cc(S(=O)(=O)N2CCOCC2)c(Cl)cc1Cl,-17%[14.3 µM],3%,u,u,16µM*,x
COC(=O)c1c(NC(=O)/C=C/C(=O)O)sc(C)c1-c1ccc(C)c(C)c1,-21%,u,-35,u,u,-4%
S=c1[nH]nc(COc2ccccc2)n1/N=C/C(Cl)=C/c1ccccc1,18µM*,10%,12,2%,35µM*,-27%
Cc1nn(C2CCS(=O)(=O)C2)c(Cl)c1/C=C/C(=O)OCC(=O)c1c[nH]c2ccccc12 (stereo unspecified),-15%,2%,12,u,u,22µM*
Cc1c(-c2nsc(NC(=O)c3cccs3)n2)nnn1-c1ccc(Cl)cc1,-2%[46.1 µM],x,u,x,34%,x
CCN(CC)P(=O)(Nc1ccc(C)cc1Br)c1ccc(N(C)C)cc1NC(=O)c1ccco1 (stereo unspecified),x,-18%,-78*,11µM*,-29%,u
O=C(O)C1CCN(C(=O)c2ccccc2Cl)CC1,-2%,4%,-4,5%,-15%,1%
COc1ccc(CNc2ccnc(-c3ccc(N(C)C)cc3)n2)c(OC)c1,x,u,x,x,3%,x
COc1ccc(/C=N/NC(=O)c2cccnc2)cc1COc1ccc([N+](=O)[O-])c(C)c1,u,-1%,-76*,u,40µM*,-68%
COc1cc(C(=O)Nc2nc3ccccc3[nH]2)ccc1OC(F)F,u,u,-14,u,-1%,8.9µM*
O=S(=O)(NCCc1ccc(F)cc1)c1ccccc1Br,-10%[46.1 µM],x,x,x,x,x
CCC(C)Oc1ccc(C(=O)Nc2ccc(CN3CCOCC3)cc2)cc1 (stereo unspecified),x,10%,-80*,x,u,25µM*
COc1ccc(C2=C[C@H](c3cccc(OC)c3)n3nnnc3N2)cc1,x,x,x,-14%[46.1 µM],x,x
COC(=O)N[C@H](C(C(=O)OC)=C(C)NCc1ccccc1)c1cccc(F)c1,x,x,x,-11%[14.2 µM],x,x
Cc1ccc(CN2CCCn3nc(C(=O)NCc4ccc(N(C)C)cc4)cc3C2=O)cc1,4%[46.1 µM],x,-16,x,-12%,x
O=C1OCCC1Sc1nnc(-c2ccc(Cl)cc2Cl)o1 (stereo unspecified),u,9%,-30,5µM*,u,9%
COc1ccccc1NC(=O)Cn1nc(-c2ccncc2)nc1SCC(=O)NC1CCCC1,-16%,1%,-76*,u,-15%,u
SMILES,LASV entry inh,Giardia FBPA inh,HCMV antiviral,MARV entry inh,FMDV antiviral,HCV inh
Cc1cc(/C=N/n2c(COc3ccccc3)nc3ccccc3c2=O)c(O)c([N+](=O)[O-])c1,u,8%,-63*,u,-29%,u
COc1ccccc1-c1cccc([C@@H]2C[C@H]3[C@H](CON3C)CN2Cc2cc(Cl)cc(Cl)c2)c1,x,x,-4,x,-23%,u
Fc1cccc(COc2ccccc2CNc2ccccc2)c1,1%,-10%,-10,u,-12%,u
CC(=O)C1=C(C)NC(SCC(=O)c2ccc(C)cc2)=C(C#N)C1c1ccco1 (stereo unspecified),x,u,x,x,x,7.1µM*
COC(=O)c1ccc(COc2ccccc2/C=C(\C#N)C(=O)Nc2ccc(C)cc2C)cc1,-11%[46.1 µM],-2%,-28,u,0%,5%
COc1ccccc1N1CCN(C(CNC(=O)c2ccc3c(c2)OCO3)c2cccnc2)CC1 (stereo unspecified),21%,0%,-15,-29%,-30%,11µM*
C[C@@H]1CC=C[C@H]2[C@H]1C(=O)N(Cc1ccccc1)[C@H]2c1ccc(C(F)(F)F)cc1,x,-1%,-26,x,u,u
COc1ccc2cc(CN(C(=O)c3cc(C)nn3C)C3CC3)c(-c3ccc(Cl)cc3)nc2c1,x,x,x,x,-19%,x
Cn1cc(Br)c(C(=O)Nc2sc3c(c2C#N)CCC3)n1,11%,-6%,-4,7%,46%,13%
COC(CNC(=O)C1CCN(C(=O)c2cc3oc(C)cc3n2Cc2c(F)cccc2Cl)CC1)OC,u,-4%,-67*,u,0%,-2%
C=CCOCC/C=C1/c2ccccc2C(OC)C1C (stereo unspecified),x,2%[12.9 µM],x,x,x,x
Clc1ccc(CNC2CCN(Cc3ccccc3)CC2)cc1,-18%[46.1 µM],u,-2,10µM*,-26%,8.9µM*
CCN(CC)S(=O)(=O)c1ccc(C)c(NC(=S)N2CCN(Cc3ccc4c(c3)OCO4)CC2)c1,u,-4%,-99*,u,20µM*,6.3µM*
Cc1oc2cc3oc(=O)c(CCC(=O)NCCCn4ccnc4)c(C)c3cc2c1C,x,-1%,-17,x,7%,u

# Screens deposited in PubChem by National Center for Advancing Translational Sciences (NCATS).
